Source: PubChem BioAssay (NCATS)
Where “and” joins values, the source holds several entries; their conditions need not be identical. Identical values can stand only once. Unmarked numbers belong to inactive results. Records with an inconclusive call do not appear. Where a call stands in place of a potency, no number is given. Calls of active or inactive are those of the source. Unless noted, calls come from the whole dose curve; as a rule, active = well fitted curve in the direction sought with a large enough effect; inconclusive = small, poorly fitted or top-dose-only effect, or another doubt; inactive = no such curve, though single readings can be large; an effect the other way counts as inactive or inconclusive.

Key:
[1] = molecular target: Beta-2 adrenergic receptor (Homo sapiens) (UniProt P07550); assay: qHTS validation assay of beta-arrestin-biased ligands of beta2-adrenergic receptor (AID 485366)
Procedure, shortened: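 Tango cells expressing recombinant beta2-AR and beta-arrestin with tTA-driven luciferase, in DMEM with 1% FBS. Compounds were titrated up to 46 microM for 18 hr at 37 degrees C. Luminescence was read 15 min after substrate; curves were fitted and class-assigned.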

[2] = molecular target: ATP-dependent 6-phosphofructokinase (Trypanosoma brucei brucei) (UniProt O15648); assay: qHTS Validation Assay to Find Inhibitors of T. brucei phosphofructokinase (AID 485368); note: potency is the fitted concentration of half-maximal effect
Procedure, shortened: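 Activity was read as ADP production by luminescence (ADP-Glo) after 45 min at room temperature. The enzyme was 1.25nM PFK in 0.1M TEA pH 8.0 with 0.5 mM F6P, 0.1mM ATP and 5 mM MgCl2. Compounds were titrated up to 57 uM and % activity normalized to no-enzyme and full-enzyme controls.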

[3] = molecular target: Thioredoxin reductase 1, cytoplasmic (Rattus norvegicus) (UniProt O89049); assay: qHTS Assay for Substrates of Mammalian Selenoprotein Thioredoxin Reductase 1 (TrxR1) (AID 488772);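 note: NADPH fluorescence in the first read after selenite addition and not the 8 min delta; series mostly up to about 57 µM; a drop in NADPH fluorescence below the no-compound background marks a TrxR1 substrate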
Procedure, shortened: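 Quantitative HTS in Tris-HCl buffer at pH 7.5 with EDTA and Tween-20, using rat TrxR1, 400 uM NADPH and 400 uM selenite (final). A fall in initial NADPH fluorescence relative to background marked substrate behaviour.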

[4] = molecular target: Flap endonuclease 1 (Homo sapiens) (UniProt P39748); assay: qHTS Validation Assay for the Inhibitors of Human Flap endonuclease 1 (FEN1) (AID 488816)
Procedure, shortened: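 FEN1, dispensed as a 10 nM reagent, was preincubated with pin-transferred compounds for 15 min at room temperature before substrate was added (50 nM final). Plates were read at 0 and 15 min, and a four-parameter Hill equation was fitted to the concentration-response data.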

[5] = molecular target: M-phase phosphoprotein 8 (Homo sapiens) (UniProt Q99549); assay: qHTS Validation Assay for Inhibitors for MPP8 Chromodomain Interactions with Methylated Histone Tails (AID 488949); note: nearly all actives have a fitted effect of over 55% in size; note: potency is the fitted concentration of half-maximal effect
Procedure, shortened: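 AlphaScreen proximity signal from streptavidin donor and Ni-chelate acceptor beads (10 ug/mL each) reported binding of MPP8 to trimethyl-K9 H3(1-18) peptide, both at 50 nM. The complex formed 30 min before a 30 min compound exposure at room temperature, in PBS pH 7.4.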

[6] = molecular target: Chromobox protein homolog 1 (Homo sapiens) (UniProt P83916); assay: qHTS Validation Assay for Inhibitors of HP1-beta Chromodomain Interactions with Methylated Histone Tails (AID 488953); note: nearly all actives have a fitted effect of over 50% in size; note: potency is the fitted concentration of half-maximal effect
Procedure, shortened: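 Measured as loss of AlphaScreen luminescence from streptavidin donor and nickel acceptor beads (10 ug/mL final) bridging HP1-beta and biotin-H3(1-18)K9me3, each 50 nM. Compounds met the preassembled complex for 30 min at RT.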

[7] = molecular target: Methanococcus maripaludis chaperonin (MmCpn) (UniProt Q6LX38); assay: High-Throughput Screening for Modulators of Cytosolic Chaperonin Activity: MmCpn Primary Screen (AID 488978);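 note: 50 nM MmCpn enzyme hydrolysing 30 µM ATP at 37 °C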
Procedure, shortened: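 ATPase activity of 50 nM MmCpn was assayed with 30 uM ATP, 10 minutes at 37C, after a 5 min compound preincubation at room temperature. ADP production was read as HTRF emission at 590 and 665 nm.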

[8] = molecular target: Transient receptor potential cation channel subfamily V member 1 (Homo sapiens) (UniProt Q8NER1); assay: HTS Assay for Compounds that Act as Enhancers of the Vanilloid Receptor 1 (AID 488979)
Procedure, shortened: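 TRPV1-expressing cells loaded with Fluo-8 calcium dye; compounds added and calcium influx read kinetically for 3 min (agonist phase), then capsaicin at EC20 added and read 2 min more for enhancement. Fluorescence ex 480/em 520 nm.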

[9] = molecular target: Thyrotropin receptor (Homo sapiens) (UniProt P16473); assay: qHTS Assay for Antagonists of the Thyroid Stimulating Hormone Receptor (AID 488980); note: series mostly up to about 58 µM
Procedure, shortened: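 Inhibition of cAMP raised by EC80 TSH (4 nM final) was read by HTRF, with lysate cAMP competing against cAMP-d2 for cryptate antibody after 30 min at room temperature. The cells were transfected HEK293 held in phosphodiesterase inhibitor RO 20-1724 at 70 uM.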

[10] = molecular target: D(1A) dopamine receptor (Homo sapiens) (UniProt P21728); assay: HTS Assay for Allosteric Agonists of the Human D1 Dopamine Receptor: Primary Screen for Agonists (AID 488981)
Procedure, shortened: (§1)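 Tetracycline-induced HEK293 T-REx cells force-coupled to calcium signalling were incubated overnight at 30 C and dye-loaded at room temperature. Calcium flux over 180 s after compound addition flagged agonists; a further 180 s read after EC20 dopamine flagged potentiators.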

[11] = molecular target: D(1A) dopamine receptor (Homo sapiens) (UniProt P21728); assay: HTS Assay for Allosteric Agonists of the Human D1 Dopamine Receptor: Primary Screen for Antagonists (AID 488983);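 note: calcium flux response to an EC80 dopamine challenge measured with no-wash dye; nearly all actives have a fitted effect of over 65% in size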; note: potency is the fitted concentration of half-maximal effect
Procedure, shortened: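 Screening of inducible HEK293 T-REx D1 cells: compound first, EC80 dopamine 180 s later, each phase read kinetically for calcium over 180 s.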

[12] = molecular target: ATPase family AAA domain-containing protein 5 (Homo sapiens) (UniProt Q96QE3); assay: Validation screen for small molecules that inhibit ELG1-dependent DNA repair in human embryonic kidney (HEK293T) cells expressing luciferase-tagged ELG1 (AID 493107); note: nearly all actives have a fitted effect of over 70% in size; note: potency is the fitted concentration of half-maximal effect
Procedure, shortened: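 Quantitative HTS in HEK293T cells carrying luciferase-tagged ELG1, stimulated with 5-fluorouridine alongside compound for 16 hr. Loss of luciferase signal marks inhibition of ELG1 response.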

[13] = molecular target: Thyrotropin-releasing hormone receptor (Homo sapiens) (UniProt P34981); assay: qHTS for Small Molecule Agonists and Allosteric Enhancers of Human TRH Receptor: Validation Screen for Agonists (AID 493127;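 active = calcium activation more than 3 SD above the typical response in the agonist read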;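 note: intracellular calcium rise by fluo-8 fluorescence before TRH EC20 addition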); conditions: TRH receptor agonist cell assay; at 2 µM; stronger effect = higher value
Procedure, shortened: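 Gq-coupled calcium mobilization in TRHR cells after compound addition, monitored kinetically with fluo-8 dye on an FDSS reader.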

[14] = molecular target: D(1A) dopamine receptor (Homo sapiens) (UniProt P21728); assay: HTS Assay for Allosteric Agonists of the Human D1 Dopamine Receptor: Primary Screen for Potentiators (AID 488982)
Procedure, shortened: as §1

[15] = Validation screen for small molecules that induce genotoxicity in human embryonic kidney (HEK293T) cells expressing luciferase-tagged ELG1 (AID 493106)
Procedure, shortened: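 Reporter-gene quantitative HTS in HEK293T cells carrying luciferase-tagged ELG1, whose level climbs under genotoxic stress. Compound exposure lasts 16 hr at 37 °C before luciferase detection.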

[16] = molecular target: Thioredoxin reductase 1, cytoplasmic (Rattus norvegicus) (UniProt O89049); assay: qHTS Assay for Inhibitors of Mammalian Selenoprotein Thioredoxin Reductase 1 (TrxR1) (AID 488773); conditions: Potency: inhibition;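 note: drop in NADPH fluorescence over an 8 min run after selenite addition; series mostly up to about 57 µM; nearly all actives have a fitted effect of over 40% in size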
Procedure, shortened: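 Steps: enzyme (90 nM) plus NADPH (400 uM final), 5 min at ~22 deg C; compound added, 15 min; selenite (400 uM final) added; fluorescence followed for 8 min. Concentration-response curves derived from the normalized delta values.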

[17] = Quantitative high throughput screen for delayed death inhibitors of the malarial parasite plastid, 96 hour incubation (AID 488745);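 note: luciferase-expressing P. falciparum in erythrocytes at 2% hematocrit and 0.1% parasitemia; series mostly up to about 29 µM; nearly all actives have a fitted effect of over 70% in size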
Procedure, shortened: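 Growth of reporter-bearing P. falciparum in red cells is measured after 96 h with compound, covering two erythrocytic cycles. Luminescence from the integrated luciferase serves as the growth signal.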

[18] = Quantitative high throughput screen for delayed death inhibitors of the malarial parasite plastid, 48 hour incubation (AID 488752); note: nearly all actives have a fitted effect of over 65% in size
Procedure, shortened: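 One parasite generation (48 h, 37 C, 5% CO2) of luciferase-reporter P. falciparum in erythrocytes is run with test compound; decreased luminescence indicates inhibited growth.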

Chain of Methanococcus maripaludis chaperonin (MmCpn) (Q6LX38 1-543): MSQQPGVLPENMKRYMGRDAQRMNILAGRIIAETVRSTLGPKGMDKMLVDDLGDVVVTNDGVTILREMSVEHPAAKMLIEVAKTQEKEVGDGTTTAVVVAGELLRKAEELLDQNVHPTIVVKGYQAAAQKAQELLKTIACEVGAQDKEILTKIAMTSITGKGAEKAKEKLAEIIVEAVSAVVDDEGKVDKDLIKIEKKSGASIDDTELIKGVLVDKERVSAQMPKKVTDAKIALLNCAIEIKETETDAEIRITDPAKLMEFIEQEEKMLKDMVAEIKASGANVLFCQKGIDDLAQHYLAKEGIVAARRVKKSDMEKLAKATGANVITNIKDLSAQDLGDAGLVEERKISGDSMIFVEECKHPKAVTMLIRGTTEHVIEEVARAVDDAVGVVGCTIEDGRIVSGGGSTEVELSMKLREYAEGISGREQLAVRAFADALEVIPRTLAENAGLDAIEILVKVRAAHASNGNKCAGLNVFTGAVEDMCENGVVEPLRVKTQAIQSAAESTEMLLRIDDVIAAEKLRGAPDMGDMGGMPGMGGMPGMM
Chain of Beta-2 adrenergic receptor (Homo sapiens) (P07550 whole entry, looked up): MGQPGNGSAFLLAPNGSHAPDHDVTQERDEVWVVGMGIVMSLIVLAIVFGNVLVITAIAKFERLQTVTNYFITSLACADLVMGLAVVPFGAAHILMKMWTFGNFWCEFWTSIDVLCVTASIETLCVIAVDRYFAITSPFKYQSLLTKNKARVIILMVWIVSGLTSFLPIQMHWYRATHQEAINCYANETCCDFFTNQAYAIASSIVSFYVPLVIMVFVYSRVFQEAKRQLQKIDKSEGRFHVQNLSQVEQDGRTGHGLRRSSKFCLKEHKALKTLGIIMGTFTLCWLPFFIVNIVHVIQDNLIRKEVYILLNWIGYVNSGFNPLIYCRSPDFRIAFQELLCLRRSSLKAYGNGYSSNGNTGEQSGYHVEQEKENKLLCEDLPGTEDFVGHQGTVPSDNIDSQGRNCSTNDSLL
Chain of ATPase family AAA domain-containing protein 5 (Homo sapiens) (Q96QE3 whole entry, looked up, the tested form may be a part): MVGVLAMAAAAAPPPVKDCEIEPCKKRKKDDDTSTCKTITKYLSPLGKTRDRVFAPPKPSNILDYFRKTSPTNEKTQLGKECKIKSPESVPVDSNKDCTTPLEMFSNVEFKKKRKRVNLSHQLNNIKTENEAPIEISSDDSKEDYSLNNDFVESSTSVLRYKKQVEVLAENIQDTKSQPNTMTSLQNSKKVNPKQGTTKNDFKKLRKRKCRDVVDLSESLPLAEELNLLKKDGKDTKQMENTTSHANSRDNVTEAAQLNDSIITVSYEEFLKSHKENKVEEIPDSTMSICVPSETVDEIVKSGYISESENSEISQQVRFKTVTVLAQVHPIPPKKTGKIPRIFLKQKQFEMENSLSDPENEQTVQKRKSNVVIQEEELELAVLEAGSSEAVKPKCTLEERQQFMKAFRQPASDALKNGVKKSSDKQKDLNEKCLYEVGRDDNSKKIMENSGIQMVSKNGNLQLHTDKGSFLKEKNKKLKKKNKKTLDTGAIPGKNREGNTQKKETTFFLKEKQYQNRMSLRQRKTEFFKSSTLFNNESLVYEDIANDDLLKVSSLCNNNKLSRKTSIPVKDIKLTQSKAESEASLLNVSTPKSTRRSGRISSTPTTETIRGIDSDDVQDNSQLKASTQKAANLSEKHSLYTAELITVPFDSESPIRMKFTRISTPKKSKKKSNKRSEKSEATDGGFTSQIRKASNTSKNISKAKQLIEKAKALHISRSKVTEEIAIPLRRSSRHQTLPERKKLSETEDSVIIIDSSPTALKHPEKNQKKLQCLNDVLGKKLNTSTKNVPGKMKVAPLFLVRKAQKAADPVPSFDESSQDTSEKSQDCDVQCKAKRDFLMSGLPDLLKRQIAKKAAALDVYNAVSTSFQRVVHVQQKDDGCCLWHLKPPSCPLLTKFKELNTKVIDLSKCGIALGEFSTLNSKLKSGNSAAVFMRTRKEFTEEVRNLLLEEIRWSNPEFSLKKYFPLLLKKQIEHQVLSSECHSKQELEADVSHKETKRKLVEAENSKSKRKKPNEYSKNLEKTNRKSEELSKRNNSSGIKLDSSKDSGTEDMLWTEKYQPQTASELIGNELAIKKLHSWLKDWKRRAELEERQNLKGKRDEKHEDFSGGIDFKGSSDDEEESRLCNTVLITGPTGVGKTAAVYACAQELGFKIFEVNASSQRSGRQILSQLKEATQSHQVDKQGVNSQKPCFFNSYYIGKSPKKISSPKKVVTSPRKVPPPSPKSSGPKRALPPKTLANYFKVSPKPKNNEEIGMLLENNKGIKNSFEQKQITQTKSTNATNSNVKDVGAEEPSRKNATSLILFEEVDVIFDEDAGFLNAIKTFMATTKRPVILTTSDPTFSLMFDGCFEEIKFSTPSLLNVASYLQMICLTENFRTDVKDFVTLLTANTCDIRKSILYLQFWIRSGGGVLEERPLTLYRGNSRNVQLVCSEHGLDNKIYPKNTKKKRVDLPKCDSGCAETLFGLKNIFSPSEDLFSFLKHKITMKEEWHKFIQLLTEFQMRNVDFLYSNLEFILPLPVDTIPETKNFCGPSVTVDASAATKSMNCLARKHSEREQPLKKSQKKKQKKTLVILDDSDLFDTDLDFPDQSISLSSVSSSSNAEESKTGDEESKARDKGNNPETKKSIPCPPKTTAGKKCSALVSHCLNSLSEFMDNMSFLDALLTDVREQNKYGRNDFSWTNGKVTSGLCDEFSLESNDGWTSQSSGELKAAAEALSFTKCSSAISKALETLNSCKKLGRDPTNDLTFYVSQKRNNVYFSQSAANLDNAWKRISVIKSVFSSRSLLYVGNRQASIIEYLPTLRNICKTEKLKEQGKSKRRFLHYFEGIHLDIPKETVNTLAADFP
Chain of M-phase phosphoprotein 8 (Homo sapiens) (Q99549 whole entry, looked up): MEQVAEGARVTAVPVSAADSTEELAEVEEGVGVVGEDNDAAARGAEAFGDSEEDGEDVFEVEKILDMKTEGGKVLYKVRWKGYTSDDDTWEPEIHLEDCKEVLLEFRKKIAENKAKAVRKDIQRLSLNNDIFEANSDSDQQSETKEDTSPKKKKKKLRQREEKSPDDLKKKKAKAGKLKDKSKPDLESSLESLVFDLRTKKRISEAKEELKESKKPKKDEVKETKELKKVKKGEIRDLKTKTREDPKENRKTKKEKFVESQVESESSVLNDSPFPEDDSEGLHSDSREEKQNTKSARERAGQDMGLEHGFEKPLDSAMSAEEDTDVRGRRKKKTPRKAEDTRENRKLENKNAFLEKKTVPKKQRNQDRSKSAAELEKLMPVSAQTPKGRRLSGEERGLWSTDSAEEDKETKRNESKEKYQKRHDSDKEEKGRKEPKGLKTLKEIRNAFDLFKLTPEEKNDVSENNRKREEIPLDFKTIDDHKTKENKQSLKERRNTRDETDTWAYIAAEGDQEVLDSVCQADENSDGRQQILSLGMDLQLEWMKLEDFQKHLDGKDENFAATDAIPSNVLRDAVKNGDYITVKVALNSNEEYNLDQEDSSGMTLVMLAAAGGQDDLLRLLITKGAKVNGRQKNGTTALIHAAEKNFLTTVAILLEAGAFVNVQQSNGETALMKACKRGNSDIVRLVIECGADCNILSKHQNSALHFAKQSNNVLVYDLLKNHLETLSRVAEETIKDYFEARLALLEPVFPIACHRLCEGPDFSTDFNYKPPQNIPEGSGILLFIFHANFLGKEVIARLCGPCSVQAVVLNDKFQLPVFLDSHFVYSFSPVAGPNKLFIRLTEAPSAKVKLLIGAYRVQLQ
Chain of Chromobox protein homolog 1 (Homo sapiens) (P83916 whole entry, looked up): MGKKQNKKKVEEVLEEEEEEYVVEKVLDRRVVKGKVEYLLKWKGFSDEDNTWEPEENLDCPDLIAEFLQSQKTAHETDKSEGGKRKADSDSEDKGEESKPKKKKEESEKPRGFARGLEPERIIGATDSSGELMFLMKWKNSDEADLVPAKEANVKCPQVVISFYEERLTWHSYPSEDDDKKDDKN
Chain of Thioredoxin reductase 1, cytoplasmic (Rattus norvegicus) (O89049 whole entry, looked up): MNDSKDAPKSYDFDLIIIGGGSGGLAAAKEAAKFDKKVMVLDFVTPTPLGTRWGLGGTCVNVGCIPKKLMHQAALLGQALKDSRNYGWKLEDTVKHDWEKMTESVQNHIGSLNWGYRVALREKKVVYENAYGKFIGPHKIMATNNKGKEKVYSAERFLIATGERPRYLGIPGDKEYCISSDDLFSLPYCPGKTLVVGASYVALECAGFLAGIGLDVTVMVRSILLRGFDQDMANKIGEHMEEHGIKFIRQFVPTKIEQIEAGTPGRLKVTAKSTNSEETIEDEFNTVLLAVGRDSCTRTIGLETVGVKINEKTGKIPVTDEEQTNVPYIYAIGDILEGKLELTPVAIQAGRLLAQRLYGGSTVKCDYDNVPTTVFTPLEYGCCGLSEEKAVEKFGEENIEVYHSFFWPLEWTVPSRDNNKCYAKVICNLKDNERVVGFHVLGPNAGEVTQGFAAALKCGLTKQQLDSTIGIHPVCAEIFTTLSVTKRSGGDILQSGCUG
Chain of Thyrotropin-releasing hormone receptor (Homo sapiens) (P34981 whole entry, looked up): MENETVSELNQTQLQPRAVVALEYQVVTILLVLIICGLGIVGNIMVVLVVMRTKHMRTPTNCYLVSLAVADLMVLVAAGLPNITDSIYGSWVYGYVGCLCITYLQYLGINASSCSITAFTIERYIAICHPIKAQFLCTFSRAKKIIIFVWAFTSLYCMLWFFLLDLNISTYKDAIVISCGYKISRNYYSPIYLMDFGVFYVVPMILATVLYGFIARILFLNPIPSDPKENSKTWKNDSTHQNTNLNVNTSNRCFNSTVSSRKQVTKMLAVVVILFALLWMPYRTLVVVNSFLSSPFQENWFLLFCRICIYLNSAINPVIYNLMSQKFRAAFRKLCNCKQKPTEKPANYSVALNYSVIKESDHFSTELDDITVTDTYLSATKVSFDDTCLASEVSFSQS

| SMILES | outcome [1] | Potency [2] | outcome [3] | Potency [4] | Potency [5] | Potency [6] | outcome [7] | outcome [8] | outcome [9] | Potency [10] | Potency [11] | Potency [12] | activation [13] [%] | Potency [14] | Potency [15] | Potency [16] | Potency [17] | Potency [18] |
| --- | --- | --- | --- | --- | --- | --- | --- | --- | --- | --- | --- | --- | --- | --- | --- | --- | --- | --- |
| N#C/C(=C\c1ccc(O)c(O)c1)C(=O)NCCc1ccccc1 | inactive | 15.1 µM (active) | inactive | inactive | 11.2 µM (active) and 18.9 µM (active) | 10 µM (active) | inactive | inactive | inactive | inactive | inactive | inactive | 0.438 | – | – | – | – | – |
| COC(=O)C1=C(C)NC(C)=C([N+](=O)[O-])C1c1ccccc1C(F)(F)F (stereo unspecified) | inactive | inactive | inactive | inactive | inactive | – | inactive | inactive | inactive | inactive | inactive | inactive | -3.94 | inactive | inactive | – | – | – |
| Cc1cc(Cn2cnc3c2C[C@@H](C(=O)O)N(C(=O)C(c2ccccc2)c2ccccc2)C3)ccc1N | inactive | inactive | inactive | – | inactive | – | inactive | – | – | inactive | inactive | inactive | – | inactive | inactive | inactive | – | – |
| O=C(O)CCC/C=C\C[C@@H]1[C@@H](/C=C/[C@H](O)C2Cc3ccccc3C2)[C@@H](F)C[C@@H]1O | inactive | inactive | inactive | inactive | inactive | – | inactive | – | – | inactive | – | inactive | – | inactive | inactive | inactive | – | – |
| Cc1nc2n(c(=O)c1CCN1CCC(c3noc4cc(F)ccc34)CC1)CCCC2O (stereo unspecified) | inactive | inactive | inactive | – | inactive | – | inactive | – | – | – | 1 µM (active) | inactive | – | inactive | inactive | inactive | – | – |
| CC(=O)SC1CC2=CC(=O)CC[C@]2(C)C2CC[C@@]3(C)C(CC[C@@]34CCC(=O)O4)C12 (stereo partly specified) | inactive | inactive | inactive | – | inactive | inactive | inactive | – | – | inactive | inactive | 7.3 µM (active) | – | inactive | inactive | inactive | – | – |
| COc1ccc(-c2cc3ncc(C)n3c(Nc3ncccc3C(N)=O)n2)cc1OC | inactive | inactive | inactive | inactive | inactive | inactive | inactive | – | – | – | – | 1.03 µM (active) | – | inactive | inactive | – | – | – |
| c1ccc(C(NCCNC(c2ccccc2)c2ccccc2)c2ccccc2)cc1 | inactive | inactive | inactive | inactive | inactive | – | inactive | – | – | inactive | – | inactive | – | inactive | inactive | inactive | – | – |
| COc1cc([C@@H]2c3cc4c(cc3[C@H](O)C3COC(=O)[C@@H]32)OCO4)cc(OC)c1OC (stereo partly specified) | inactive | inactive | inactive | inactive | inactive | – | inactive | inactive | inactive | inactive | inactive | inactive | 0.5 | inactive | – | inactive | – | – |
| CCCCCC[C@@H]([C@@H](C)O)n1cnc2c(N)ncnc21 | inactive | inactive | inactive | – | inactive | – | inactive | inactive | inactive | – | inactive | inactive | 0.875 | inactive | inactive | inactive | – | – |
| c1ccc2c(c1)CCC[C@H]2Nc1nc2ccccc2[nH]1 | inactive | inactive | – | – | inactive | – | inactive | – | – | inactive | inactive | – | – | inactive | inactive | inactive | – | – |
| Nc1ncnc2c1nc(Br)n2C1OC2COP(=O)(O)O[C@@H]2C1O (stereo partly specified) | inactive | inactive | inactive | inactive | inactive | – | inactive | – | – | inactive | – | inactive | – | inactive | inactive | – | – | – |
| NC[C@@H]1O[C@H](c2ccccc2)Cc2c1ccc(O)c2O | inactive | inactive | inactive | – | inactive | inactive | inactive | – | – | inactive | – | inactive | – | inactive | inactive | inactive | – | – |
| OCC1NCC(O)C(O)C1O (stereo unspecified) | inactive | – | inactive | inactive | inactive | inactive | inactive | inactive | inactive | inactive | inactive | inactive | 0.938 | inactive | inactive | inactive | inactive | inactive |
| CCCn1c(=O)c(C)cn2nc(N)nc12 | inactive | inactive | inactive | inactive | inactive | – | inactive | – | – | inactive | inactive | inactive | – | inactive | inactive | inactive | – | – |
| CN1CC(O)C(O)C(O)C1CO (stereo unspecified) | inactive | inactive | inactive | inactive | inactive | inactive | inactive | – | – | inactive | inactive | inactive | – | inactive | inactive | – | – | – |
| CC(C)(C)c1ccc(/C=C/C(=O)Nc2ccc3c(c2)OCCO3)cc1 | inactive | inactive | inactive | inactive | inactive | – | inactive | – | – | inactive | inactive | 18.3 µM (active) | – | – | inactive | inactive | – | – |
| C=CCN1CCc2cc(O)c(O)cc2C(c2ccccc2)C1 (stereo unspecified) | inactive | inactive | inactive | inactive | inactive | – | inactive | inactive | inactive | inactive | – | inactive | 1.38 | – | inactive | – | – | – |
| C=C1C[C@@]23CC[C@H]4[C@@](C)(CCC[C@@]4(C)C(=O)O)[C@@H]2CC[C@]1(O)C3 | inactive | inactive | inactive | inactive | – | inactive | inactive | – | – | inactive | inactive | inactive | – | inactive | inactive | inactive | – | – |
| CC(=O)O[C@H]1Cc2ccccc2N(C(N)=O)c2ccccc21 | inactive | inactive | inactive | inactive | inactive | – | inactive | – | – | inactive | inactive | – | – | inactive | inactive | inactive | – | – |
